Shown are actives, neighbours in structure and some others; about 2.5% of the full set was active somewhere.
rCAG binder: binders of r(CAG) RNA repeats, primary screen, biochemical, fluorescence; 370,000 compounds, 1.3% hits; inhibition, % at 3 µM; r(CAG) RNA repeat, TO-PRO-1 dye displacement fluorescence;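 active = inhibition above the plate cutoff, the mean of all test compounds on that plate plus 3 SD, cut at about 35% in these data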;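 note: 0% = DMSO alone and 100% = 100 µM mitoxantrone as full dye displacement; higher means more dye released from RNA so lower well fluorescence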
PG9 binder: binders of HIV-1 gp120 antibody PG9, primary screen, biochemical, TR-FRET | TR-FRET gp120-PG9 antibody binding | HIV-1 gp120 / PG9 antibody interaction | AID 624416, 2012 | inhibition, % at 6.7 µM | 360,000 compounds, 0.43% hits; in the data active = inhibition above about 8.5%
Granule exo inh: LAMP-1 surface exposure blockers, TALL-104 cells – cell-based, flow cytometry, MLPCN library, primary screen | 360,000 compounds, 0.66% hits | TALL-104 LAMP-1 surface exposure; cells stimulated with thapsigargin and PMA | inhibition, % at 10 µM | AID 651702, 2012;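 active = inhibition above about 55%, limit read from the data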
ABCB6 inh 2: ABCB6 transporter inhibitors, primary screen, K562-ABCB6 cells, flow cytometry, MLPCN library | K562-ABCB6 porphyrin accumulation, 1 h; stronger effect = lower value | fluorescence ratio to DMSO, % at 10 µM | ATP-binding cassette sub-family B member 6 (Homo sapiens), Q9NP58 | 360,000 compounds, 0.19% hits | AID 602162, 2011;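 active = fluorescence ratio to DMSO below 75%, the collection mean minus 3 SD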;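 note: signal is porphyrin accumulated inside mitochondria; 100% equals median channel fluorescence of DMSO control wells; lower ratio means ABCB6 inhibition with less porphyrin fluorescence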
Target sequence (Q9NP58 whole entry, looked up): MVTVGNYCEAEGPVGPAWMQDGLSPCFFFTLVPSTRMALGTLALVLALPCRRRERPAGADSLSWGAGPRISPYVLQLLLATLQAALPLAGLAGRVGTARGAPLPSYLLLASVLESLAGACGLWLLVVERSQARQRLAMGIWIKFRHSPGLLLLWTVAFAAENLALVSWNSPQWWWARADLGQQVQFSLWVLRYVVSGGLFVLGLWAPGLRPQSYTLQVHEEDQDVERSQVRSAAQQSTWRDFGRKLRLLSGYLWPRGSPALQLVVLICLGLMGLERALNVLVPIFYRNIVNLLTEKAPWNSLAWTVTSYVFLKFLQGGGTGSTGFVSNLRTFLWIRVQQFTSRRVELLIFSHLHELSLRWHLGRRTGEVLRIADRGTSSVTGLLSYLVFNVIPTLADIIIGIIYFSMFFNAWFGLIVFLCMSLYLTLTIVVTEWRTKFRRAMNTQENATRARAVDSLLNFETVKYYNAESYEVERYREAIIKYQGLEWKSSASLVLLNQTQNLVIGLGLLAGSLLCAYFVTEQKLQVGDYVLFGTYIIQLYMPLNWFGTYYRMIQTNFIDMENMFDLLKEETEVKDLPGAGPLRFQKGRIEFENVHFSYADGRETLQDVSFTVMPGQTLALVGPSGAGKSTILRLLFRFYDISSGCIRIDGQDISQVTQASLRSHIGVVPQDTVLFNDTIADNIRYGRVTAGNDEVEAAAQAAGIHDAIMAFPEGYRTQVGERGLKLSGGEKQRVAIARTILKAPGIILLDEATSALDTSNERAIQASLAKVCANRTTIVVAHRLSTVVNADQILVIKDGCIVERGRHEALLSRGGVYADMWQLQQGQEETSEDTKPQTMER
Numbers without * were called inactive; . = not tested or not shown.

SMILES	rCAG binder	PG9 binder	Granule exo inh	ABCB6 inh 2
CCOC(=O)C1=C(C)N=c2s/c(=C/c3ccc(OCC(=O)O)cc3)c(=O)n2C1c1ccc(SC)cc1 (configuration not stated)	.	.	2	99
O=C(N/N=C/c1cc([N+](=O)[O-])ccc1O)C12CC3CC(CC(C3)C1)C2	0	0	10	95
COc1cc(/C=C/C(=O)c2ccc3c(c2)OCCO3)cc(Br)c1OCC(=O)N(C)C	7	0	102*	105
CC(C)N(C(=O)CSc1nc2ccccc2c(=O)[nH]1)C(C)C	-1	-2	-8	93
COc1cc(OC)cc(C2=Cc3ccccc3C(CC(=O)c3ccco3)N2c2ccc(-c3cncnc3)cc2)c1 (configuration not stated)	12	3	1	95
CC1(C)CC(=O)C=C(c2ccccc2-c2ccc3cc[nH]c3c2)C1=O	17	1	-6	107
COc1ccc(N=C2S/C(=C\c3ccc(OC(C)C(=O)O)c(OC)c3)C(=O)N2CCc2c[nH]c3ccccc23)cc1 (configuration not stated)	49*	-1	2	94
CCC(OC(=O)CN1C(=O)C(=O)c2ccccc21)C(=O)Nc1ccccc1OC (configuration not stated)	-1	-1	-3	85
COc1ccc(CCNC(=O)/C(C#N)=C2\N=C(NC(=O)c3ccco3)c3ccccc32)cc1	2	-11	84*	101
N/C(=N\N=C/c1ccc(F)cc1)N/N=C\c1ccc(F)cc1	7	0	61*	102
S=C1Nc2ccccc2CS1	4	0	2	96
Cc1nnc(SCC(=O)Nc2sc3c(c2C#N)CCCC3)[nH]c1=O	30	1	-2	92
C=CC[C@@H](CC(=O)N(CCO)Cc1ccccc1)C(=O)N[C@@H](C)COC(=O)[C@@H](CC=C)CC(=O)OC(C)(C)C	-11	-3	64*	99
CC(=O)Oc1cc(C(=O)OCC(=O)NC23CC4CC(CC(C4)C2)C3)cc(OC(C)=O)c1OC(C)=O	53*	-3	7	95
COC1=CC(=O)C(C2CC(=O)c3c(O)cc(O)cc3O2)=CC1=O (configuration not stated)	20	-4	67*	97
O=C1C=C(c2ccccc2)C(=O)N1Nc1ccccc1	4	-1	59*	97
Cn1cnnc1SCC(=O)NC1CCCN(Cc2ccccc2F)C1 (configuration not stated)	-2	0	0	95
O=C(/C=C/c1ccncc1)c1ccc2c(c1)OCCO2	1	-4	3	102
CC1(C)CC[C@]2(C(=O)O[C@@H]3O[C@H](CO)[C@@H](O)[C@H](O)[C@H]3O)CC[C@]3(C)C(=CCC4[C@@]5(C)CC[C@H](O[C@@H]6O[C@H](C(=O)O)[C@@H](O[C@H]7OC[C@@H](O)[C@@H](O)[C@@H]7O)[C@H](O)[C@H]6O)C(C)(C)C5CC[C@]43C)[C@@H]2C1 (some centres not stated)	26	-1	56*	98
CC(CCCC(C)(C)O)CC1C2=C(CCCC2=O)OC2=C1C(=O)CCC2 (configuration not stated)	-11	0	-2	95
Cc1cccc(CSC(Nc2ccc(F)cc2)=C(C#N)C#N)c1	40*	-1	6	91
c1ccc(CNc2ncnc3nc[nH]c23)cc1	3	1	-2	102
CCCCN1C(=O)C(C(=O)OCC)CC2=C1CCCC2=O (configuration not stated)	1	-1	-2	102
O=S1(=O)CCN2N=C(C3CC3)SC2=N1	-1	-1	4	95
CN(C)S(=O)(=O)c1cccc(NC(=O)c2ccc(Sc3nncn3C)c([N+](=O)[O-])c2)c1	14	-2	-6	92
SMILES	rCAG binder	PG9 binder	Granule exo inh	ABCB6 inh 2
COc1ccc2c(c1)CC=C1C2CCC2(C)C(=O)C(=NO)CC12 (configuration not stated)	4	-2	91*	102
Cn1c(CN2CCN(C(=O)c3ccccc3Cl)CC2)nc2cc([N+](=O)[O-])ccc21	-3	-1	0	103
CCN(c1ccc(C)cc1)S(=O)(=O)c1nnc(NC(=O)c2ccco2)s1	44*	1	0	101
Cc1nnc(SCC(=O)NC2CCCCC2)n1N	2	0	-2	99
O=C(Nc1ccc(N2CCCC2)c(Cl)c1)c1ccco1	8	-5	-3	112
COc1cc2c(=O)n(CC3CCCO3)c(=O)n(CC(=O)Nc3ccccc3)c2cc1OC (configuration not stated)	7	1	0	101
COc1cc(C(=O)N/N=C/c2ccc3c(c2)c2ccccc2n3C)ccc1O	25	1	10	82
CC1(C)CC(=O)C2=C(C1)N(CC1CCCO1)C(=O)C2(O)C(F)(F)F (configuration not stated)	1	-1	80*	104
O=C(NCCc1ccccc1)C(=O)Nc1ccc([N+](=O)[O-])cc1	0	0	-1	99
O=C(O)c1cc(S(=O)(=O)Nc2ccccc2C(=O)O)ccc1O	10	2	1	80
COc1cc(CC(=O)NC2CCCc3ccccc32)cc(OC)c1OC (configuration not stated)	-1	1	60*	98
CC1(C)CC(=O)C=C(c2ccc(-c3ccc4[nH]ccc4c3)cc2)C1=O	10	-2	70*	99
C#CCOCCOCCOCCNc1nc(N2CCN(C(=O)[C@H](CCC(=O)O)n3cc([C@@H](N)CCCCN)nn3)CC2)nc(N2CCN(C(=O)[C@H](CCCCN)n3cc([C@@H](N)CC(N)=O)nn3)CC2)n1	4	2	59*	102
CC(CC(=O)Nc1ccc2c(c1)c(=O)n(C)n2-c1cccs1)c1ccccc1 (configuration not stated)	2	-1	3	100
CCOc1cccc(C=NNC(=O)C(=O)Nc2cccc(C(F)(F)F)c2)c1O	8	-1	.	.
Cc1ccc(S(=O)(=O)SC/C=C/CSS(=O)(=O)c2ccc(C)cc2)cc1	3	0	78*	94
Cc1ccc(S(=O)(=O)OCC(=O)Nc2ccc(C(=O)O)c(O)c2)cc1	40*	-1	14	90
O=C(NCCNC(=O)c1ccc(-c2ccc(Cl)c(Cl)c2)o1)c1cnccn1	-1	-2	9	100
Cc1cc2c(c(=O)o1)[C@@]1(C(=O)N(C)c3c(Br)cccc31)C1=C(CCCC1=O)O2	1	-1	.	.
Cc1ccc(C(=O)N/C(=C\c2ccc([N+](=O)[O-])cc2)C(=O)NCCc2ccccc2)cc1	2	-1	0	71*
OCCNc1ncnc2ccc(Br)cc12	2	1	2	70*
COc1cc(OC)cc(-c2c(C#Cc3ccsc3)c3cc(-c4ccc(C(N)=O)cc4)ccc3n2C)c1	18	-1	94*	92
